# Compound activity (PubChem BioAssay)
# CYP2C19 inhib: blockers of cytochrome P450 2C19 activity – biochemical, luminescence, ADME assay, primary screen; CYP2C19 Supersomes, luciferin-H EGE luminescence, 30 min; inhibition, % at 5 µM; 96,000 compounds, 21% hits; P33261;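 active = CYP2C19 inhibition above a set limit at 5 µM in the primary screen, cut at about 50% in these data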;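 note: plate controls were negative control wells for no effect and 2.5 mM tranylcypromine positive control for full effect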
# CD11b adhes inh: inhibitors of CD11b/CD18 adhesion to fibrinogen, primary screen, K562 cells, luminescence; Integrin beta-2 (Homo sapiens) + Integrin alpha-M (Homo sapiens), P05107+P11215; ATPlite luminescence; Mn2+ added to activate the integrin; inhibition, % at 10 µM; 93,000 compounds, 0.54% hits; AID 1497, 2009;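 active = primary inhibition of 50% or more at 10 µM, then 40% or more on retest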
# Target sequence (P05107 whole entry, looked up, other chains not shown): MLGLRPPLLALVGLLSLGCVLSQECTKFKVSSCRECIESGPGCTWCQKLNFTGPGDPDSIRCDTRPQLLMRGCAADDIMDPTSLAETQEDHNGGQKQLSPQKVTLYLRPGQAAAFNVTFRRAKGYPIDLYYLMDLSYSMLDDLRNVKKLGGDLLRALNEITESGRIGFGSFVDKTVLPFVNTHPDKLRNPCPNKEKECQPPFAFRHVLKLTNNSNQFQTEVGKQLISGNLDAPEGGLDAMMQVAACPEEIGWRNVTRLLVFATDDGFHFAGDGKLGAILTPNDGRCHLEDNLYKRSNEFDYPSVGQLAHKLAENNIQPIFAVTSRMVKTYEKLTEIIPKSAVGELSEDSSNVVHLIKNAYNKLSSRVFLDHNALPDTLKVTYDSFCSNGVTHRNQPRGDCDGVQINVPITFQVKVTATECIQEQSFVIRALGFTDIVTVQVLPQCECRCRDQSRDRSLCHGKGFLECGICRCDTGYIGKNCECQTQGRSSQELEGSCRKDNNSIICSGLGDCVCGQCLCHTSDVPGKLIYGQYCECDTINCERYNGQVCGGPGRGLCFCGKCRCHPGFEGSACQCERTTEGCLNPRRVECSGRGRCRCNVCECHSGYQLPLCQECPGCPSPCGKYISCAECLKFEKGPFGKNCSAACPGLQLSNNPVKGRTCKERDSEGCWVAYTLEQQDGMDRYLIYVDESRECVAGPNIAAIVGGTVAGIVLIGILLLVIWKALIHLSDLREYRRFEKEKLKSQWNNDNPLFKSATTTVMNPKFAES
# CD11b adhes enh: enhancers of CD11b/CD18 adhesion to fibrinogen, primary screen, K562 cells, luminescence; Integrin beta-2 (Homo sapiens) + Integrin alpha-M (Homo sapiens), P05107+P11215; ATPlite luminescence; activation, % at 10 µM; 93,000 compounds, 0.07% hits; AID 1499, 2009;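 active = 10 µM primary screen giving 50% or more activity, confirmed by 40% or more on retest at that dose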
# CYP2C19 act: human CYP2C19 activators, primary screen, biochemical, luminescence; Cytochrome P450 2C19 (Homo sapiens), P33261; recombinant CYP2C19, luciferin-H EGE luminescence; hits give high values; 0 = fully inhibited enzyme, 1 = untreated enzyme; activation factor at 5 µM; 96,000 tested, under 10 active;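 active = activation factor of at least 2 at 5 µM in the primary screen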;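 note: 0 = wells with 2.5 mM tranylcypromine and 1 = vehicle-only wells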
# CYP2C9 inhib: blockers of cytochrome P450 2C9 activity – biochemical, luminescence, ADME assay, primary screen | AID 777, 2007 | 96,000 compounds, 20% hits | inhibition, % at 5 µM | CYP2C9 Supersomes, luciferin-H conversion;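 active = blocking of liver enzyme CYP2C9 beyond about 50% at 5 µM, limit read from the data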
# CYP2C9 activ: human CYP2C9 activators, primary screen, biochemical, luminescence. Cytochrome P450 2C9 (Homo sapiens), P11712. recombinant CYP2C9, luciferin-H conversion; hits give high values; factor 1 = untreated enzyme, 0 = blocked. activation factor at 5 µM. 96,000 compounds, 1.4% hits;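 active = activation factor of 2 or more for CYP2C9 at a 5 µM dose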;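 note: 0 = sulfaphenazole-blocked wells and 1 = vehicle-only wells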
# The depositor's hits bear a star; . = no result shown. The list is not random: actives were taken first. Their share in the collection is about 28%.
SMILES,CYP2C19 inhib,CD11b adhes inh,CD11b adhes enh,CYP2C19 act,CYP2C9 inhib,CYP2C9 activ
Cc1cc(S(=O)(=O)N2CCCC2C(=O)N2CCOCC2)c(C)cc1Cl (centres undefined),63*,-43,-5,0.4,-199,3*
O=c1c2ccccc2nnn1CSc1nnc(-c2cccnc2)n1-c1ccccc1F,75*,-3,-3,0.2,2,1
Cc1cc(C)nc(SCC(=O)Nc2ccc(N3CCOCC3)c(Cl)c2)n1,36,18,-1,0.6,52*,0.5
COC(=O)c1ccccc1NC(=S)NC(NC(=O)c1ccccc1[N+](=O)[O-])C(Cl)(Cl)Cl (centres undefined),94*,.,.,0.1,97*,0
CCOC(=O)Cn1c(=O)c2c(nc(Br)n2Cc2ccc(Cl)cc2)n(C)c1=O,44,9,3,0.6,56*,0.4
C=CCNc1cc(C)oc(=O)c1C(=O)CCC,-2,-22,2,1,-26,1.3
CC1CCC(N2CCN(c3ncccn3)CC2)C1 (centres undefined),46,8,0,0.5,3,1
COc1ccc(C(=O)N(Cc2nc(-c3ccc(C)cc3)no2)C(C)C)cc1OC,55*,-10,4,0.5,58*,0.4
O=[N+]([O-])c1cccc(/C=N/Nc2cc(Cl)nc(-c3ccccc3)n2)c1,4,.,.,1,18,0.8
CCOc1ccc(/C=C2\C(=O)c3ccccc3OC2c2ccccc2)cc1 (centres undefined),52*,.,.,0.5,42,0.6
Cc1cc(NC(=O)CSc2ccc3c(c2)OCCO3)no1,57*,4,6,0.4,40,0.6
Cc1ccc(/C(O)=C2/C(=O)C(=O)N(CCCn3ccnc3)C2c2ccccn2)cc1 (centres undefined),11,.,.,0.9,20,0.8
Cc1ccc(C(=O)NCCSc2ccc(Cl)cc2)cc1S(=O)(=O)Nc1ccccc1,39,.,.,0.6,52*,0.5
COC(=O)c1cc(NC(=O)CN(c2ccccc2OC)S(=O)(=O)c2ccccc2)ccc1Cl,52*,17,-1,0.5,97*,0
Cc1[nH]c2ccccc2c1CCNC(=O)c1ccc2c(c1[N+](=O)[O-])C(=O)c1ccccc1C2=O,68*,.,.,0.3,47,0.5
Cn1c(SCC(=O)Nc2ccc3c(c2)OCCO3)nnc1-c1ccco1,52*,8,4,0.5,63*,0.4
CC(=O)c1coc2ccc(OCCN3CCCCC3)cc12,-15,-16,-3,1.2,-8,1.1
CCOC(=O)C1CCN(C(=O)c2sc3nc(-c4ccccc4)cn3c2C)CC1,30,-24,4,0.7,37,0.6
CCOC(=O)N1CCN(S(=O)(=O)c2ccc3c(c2)OCC(=O)N3)CC1,14,-6,-6,0.9,15,0.9
O=C1N=C(N2CCOCC2)S/C1=C/c1ccc(-c2ccccc2Cl)o1,39,-8,12,0.6,19,0.8
Clc1cc(Cl)c(OCc2nc(-c3ccccn3)no2)cc1Cl,8,-4,-2,0.9,7,0.9
Cc1ccc(OC(=O)CCc2c(C)nc3ncnn3c2C)cc1,56*,5,6,0.4,10,0.9
Cc1ccc(Nc2nc(N)nc(CSc3nnc(-c4ccncc4)o3)n2)cc1,4,-27,6,1,10,0.9
COCCn1c(C)cc(C(=O)COC(=O)CCc2ccc(S(=O)(=O)N3CCOCC3)cc2)c1C,0,12,1,1,-6,1.1
COc1cc(NC(=O)COC(=O)[C@@H]2CCCN2S(=O)(=O)c2ccc(Cl)cc2)cc(OC)c1OC,22,-8,3,0.8,72*,0.3
SMILES,CYP2C19 inhib,CD11b adhes inh,CD11b adhes enh,CYP2C19 act,CYP2C9 inhib,CYP2C9 activ
CCSc1ncnc2c1sc1nc(-c3ccco3)c3c(c12)CC(C)(C)OC3,-12,-2,-4,1.1,9,0.9
CCOc1ccccc1N(CC(=O)Nc1ccc(S(=O)(=O)N2CCOCC2)cc1)S(=O)(=O)c1ccccc1,-2,.,.,1,-2,1
CCn1c(CNc2ccc(F)cc2)nnc1SCC(=O)OC1CCCCC1,32,7,1,0.7,51*,0.5
CC(Oc1ccc(NC(=O)c2ccco2)cc1)C(=O)N1c2ccccc2CC1C (centres undefined),33,-4,5,0.7,51*,0.5
N/C(=N\OC(=O)CCC1CCCC1)c1cccc([N+](=O)[O-])c1,.,-5,7,.,.,.
CCOC(=O)N1CCN(C(=O)c2cccc(OC)c2O)CC1,57*,-18,-2,0.4,4,1
COc1ccccc1N1CCN(CCC(=O)Nc2ccc3c(c2)OCO3)CC1,54*,3,-2,0.5,65*,0.4
Nc1cccc(C(=O)Nc2ccco2)c1,98*,-12,6,0,79*,0.2
Cc1ccc2c(c1)c1c(n2CC(O)CNC(C)(C)C)CCCC1 (centres undefined),28,-8,-2,0.7,-1,1
COC(=O)c1ccc(Cl)c(NC(=O)CN(c2ccc3c(c2)OCO3)S(C)(=O)=O)c1,90*,-26,1,0.1,87*,0.1
Cc1nc(N2C(=O)C(=O)/C(=C(/O)c3ccccc3)C2c2ccco2)sc1C (centres undefined),53*,19,2,0.5,61*,0.4
COc1cc2c(cc1OC)C(C(=O)NCC1COc3ccccc3O1)C(c1cccnc1)N(C)C2=O (centres undefined),17,-36,2,0.8,-3,1
O=C(Nc1ccccc1N1CCOCC1)c1ccccc1NS(=O)(=O)c1ccc(F)c(F)c1,37,75*,-4,0.6,81*,0.2
O=C(CSc1nnc2scc(-c3ccc(Cl)cc3)n12)NCc1ccco1,56*,2,2,0.4,38,0.6
Cc1ccc2nc(SCc3nnc(-c4cccs4)o3)[nH]c2c1,43,-2,1,0.6,51*,0.5
COc1ccc(NC(=O)c2cccc(S(=O)(=O)Nc3ccc(Br)cc3)c2)cn1,.,103*,-11,.,.,.
COc1cccc(CN2C(=O)CN(C3CCCCC3)C(=O)C2c2ccc(F)cc2)c1 (centres undefined),16,-13,-4,0.8,46,0.5
COc1ccc(CNC(=O)c2noc3c2CCCCC3)cc1,42,-3,2,0.6,32,0.7
COc1ccc(-c2csc(NC(=O)CSc3ccc(Br)cc3)n2)c(OC)c1,.,0,4,.,.,.
